DT40 TDP1 CPT = DT40-hTDP1 cell growth loss with CPT; hit rate 12% among 420,000; chicken DT40 Tdp1-/-;hTDP1 cells + 20 nM CPT, ATP luminescence, 48 h; Potency, µM (top dose mostly 46.2 µM), inactives show at the top dose activity change, negative = growth inhibition, actives largely listed as inhibitors; AID 686979; note: potency is the fitted concentration of half-maximal effect; nearly all actives have a fitted effect of over 55% in size
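Cell growth measured by CellTiter-Glo luminescence after a minimum 48 h, 37 C compound exposure with 20 nM CPT in Tdp1-knockout DT40 cells stably expressing hTDP1, seeded 400/well; qHTS titration format.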
HT1080NT lethal = kills 2HG-producing HT-1080-NT fibrosarcoma cells. HT-1080-NT fibrosarcoma viability, CellTiter-Glo ATP luminescence, 48 h. Potency, µM (doses to about 46.1 µM), without a hit: top-dose activity, negative = less viability, hits mostly cytotoxic. hit rate 1.6% among 360,000;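 note: NT is the 2HG producing partner of a matched IDH1 knockdown line; potency is the fitted concentration of half-maximal effect; 0% = DMSO-treated cells and -100% = media-only wells without cells; nearly all actives have a fitted effect of over 55% in size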
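A 48-hour cytotoxicity screen used HT-1080-NT cells plated 2 hours before compound delivery. ATP-based CellTiter-Glo luminescence measured viability, normalized to DMSO and no-cell controls.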
ELG1 repair inh = blocks ELG1-dependent DNA repair in HEK293T cells | Potency, µM (doses to about 46.1 µM), for inactives: top-dose activity change, negative = inhibition, most hits filed as inhibitors | AID 504467 | hit rate 2.3% among 330,000 | HEK293T ELG1-luciferase reporter, luminescence, 16 h; DNA damage induced by 5-fluorouridine; note: potency is the fitted concentration of half-maximal effect; nearly all actives have a fitted effect of over 55% in size
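In this reporter screen, reduction of luminescence relative to DMSO vehicle indicated activity. Compounds and 5-fluorouridine were added together to 2,000 cells per well, incubated for 16 hr at 37 °C, then developed with ONE-Glo.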
HT1080 IDH1KD tx = HT-1080 IDH1 knockdown cell toxicity (counter line) | HT-1080 IDH1 knockdown viability, ATP luminescence, 48 h | Potency, µM (highest dose often 46.1 µM), for inactives: at the highest dose activity, negative = toxicity, actives largely listed as cytotoxic | hit rate 2% among 360,000;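 note: potency is the fitted concentration of half-maximal effect; 0% = DMSO wells and -100% = cell-free medium wells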
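In this qHTS, HT-1080 cells depleted of IDH1 are exposed for 48 h at 37 °C to compound titrations. Toxicity is scored from CellTiter-Glo luminescence, with DMSO as full viability and medium alone as none.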
TDP1 cell noCPT = qHTS for Inhibitors of human tyrosyl-DNA phosphodiesterase 1 (TDP1): qHTS in cells in absence of CPT; DT40 Tdp1-/- hTDP1 cells, no CPT, ATP luminescence, 48 h; AID 686978, 2013; hit rate 15% among 420,000; Potency, µM (doses to about 46.2 µM), for the others: at the highest dose activity change, negative = growth inhibition, hits mostly inhibitors; note: potency is the fitted concentration of half-maximal effect; nearly all actives have a fitted effect of over 55% in size
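Compound effects on proliferation are scored in DT40 Tdp1-/-;hTDP1 cells in the absence of CPT. ATP levels (CellTiter-Glo luminescence) are recorded after a ≥48 hr, 37 °C incubation.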
IL1B secr inh = blocks inflammasome-driven IL-1 beta release | activity change, % at 57.5 µM | hit rate 4.7% among 360,000 | THP-1 LPS/ATP IL-1B secretion, AlphaLISA, 16 h; stronger effect = lower value; in the data active = activity change below about -50%; inconclusive = mostly about -30% to -49%
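THP-1 cells pretreated 1 hr with compounds (up to 57.5 uM final), then stimulated with LPS (250 ng/mL final) plus ATP (1.25 mM final); secreted IL-1B measured by AlphaLISA after 16 hr, decreased signal indicating inhibition.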
ELG1 FLuc counter = luciferase inhibition in cell-free luciferin readout for ELG1 hits; AID 624247; cell-free firefly luciferase luminescence counter-screen, ViewLux; Potency, µM (highest dose often 46.1 µM), inactives show top-dose activity change, negative = inhibition, hits mostly inhibitors; shares compounds with ELG1 repair inh; hit rate 3% among 350; note: potency is the fitted concentration of half-maximal effect
ELG1 Luc conf = human ELG1 repair inhibition, luciferase-tagged ELG1 confirmation. shares compounds with ELG1 repair inh. HEK293T ELG1-luciferase levels, luminescence; cells co-treated with 5-fluorouridine. Potency, µM (doses to about 46.1 µM), for inactives: at the top dose activity change, negative = inhibition, hits mostly inhibitors. hit rate 68% among 670; note: potency is the fitted concentration of half-maximal effect; nearly all actives have a fitted effect of over 55% in size
ELG1-Luc MMS = MMS-stimulated human ELG1 repair inhibition, confirmed; shares compounds with ELG1 repair inh; HEK293T luciferase-tagged ELG1 level, MMS stimulated; Potency, µM (titrated, usually from 46.1 µM), for the others: top-dose activity change, negative = inhibition, actives largely listed as inhibitors; hit rate 53% among 670; AID 624249; note: potency is the fitted concentration of half-maximal effect; nearly all actives have a fitted effect of over 60% in size
ELG1 5-FU = confirmation of ELG1 repair inhibitors: viability with 5FU; Potency, µM (doses to about 46.1 µM), without a hit: at the top dose activity change, negative = viability loss, hits mostly cytotoxic; cell viability with 5-FU, ELG1-dependent repair; AID 624250; shares compounds with ELG1 repair inh; 670 tested, under 10 active;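 note: ELG1-luc HEK293T cells cotreated with 5-fluorouridine at 10 µM final; potency is the fitted concentration of half-maximal effect; viability measured 16 h after compound addition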
ELG1 MMS viab = confirmation of ELG1 repair inhibitors: viability with MMS. Cell viability with MMS, ELG1-dependent DNA repair. Potency, µM (top dose mostly 46.1 µM), inactives show at the top dose activity change, negative = viability loss, usual class: cytotoxic. AID 624251. hit rate 33% among 670. shares compounds with ELG1 repair inh;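 note: ELG1-luc HEK293T cells co-treated with 10 µM MMS; potency is the fitted concentration of half-maximal effect; viability read 16 h after compound addition; nearly all actives have a fitted effect of over 60% in size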
ELG1 unstim viab = unstimulated viability counter-screen for ELG1 repair hits. shares compounds with ELG1 repair inh. Potency, µM (titrated, usually from 45.9 µM), inactives show at the highest dose activity change, negative = loss of viability, actives largely listed as cytotoxic. AID 624252. cell viability counter-screen, unstimulated, luminescence. hit rate 8% among 900;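 note: potency is the fitted concentration of half-maximal effect; compound exposure lasted 16 hours before reading; nearly all actives have a fitted effect of over 55% in size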
FLuc enzyme = counter-screen for ELG1 repair inhibitors: firefly luciferase inhibition. AID 624253. shares compounds with ELG1 repair inh. hit rate 10% among 350. purified firefly luciferase, luminescence counter-screen. Potency, µM (series often up to 57.5 µM), without a hit: top-dose activity, negative = inhibition, most hits filed as inhibitors; note: potency is the fitted concentration of half-maximal effect
* = called active by the depositor; u = inconclusive; x = no result given. Shown are actives, neighbours in structure and some others; about 19% of the full set was active somewhere. Unless noted, calls come from the whole dose curve; as a rule, active = well fitted curve in the direction sought with a large enough effect; inconclusive = small, poorly fitted or top-dose-only effect, or another doubt; inactive = no such curve, though single readings can be large; an effect the other way counts as inactive or inconclusive. Unless noted, % is set by controls: 0 for no effect and ±100 for the full control effect.

SMILES	DT40 TDP1 CPT	HT1080NT lethal	ELG1 repair inh	HT1080 IDH1KD tx	TDP1 cell noCPT	IL1B secr inh	ELG1 Luc conf	ELG1-Luc MMS	ELG1 5-FU	ELG1 MMS viab	ELG1 unstim viab	others
COc1cccc(NS(=O)(=O)c2ccc3c(c2)CCN3C(C)=O)c1	7.31µM*	-11.6%	2.06µM*	-16.7%	7.31µM*	15.3	u	6.28µM*	-5.7%	4.45µM*	u
Cc1ccc(Cn2ncc3c(N4CCN(CCc5ccccc5)CC4)ncnc32)cc1	u	-11.6%	3.66µM*	-16.6%	u	1.9	u	3.53µM*	-3.2%	3.97µM*	u
Cc1cc(=O)c2cc(C(=O)c3ccccc3)ccc2[nH]1	-28.8%	-1.2%	2.4%	0.8%	u	-14.9	x	x	x	x	x
Cc1cccc2c(C(=O)N3CCCCC3)cc(-c3ccccc3)nc12	u	1.2%	u	-4.1%	u	-14.4	x	x	x	x	x
CCn1nnnc1SCC(=O)Nc1ccc2c(c1)OCCO2	5.5%	15.1%	u	5.2%	-10.9%	11.0	x	x	x	x	x
O=C(Nc1nnc(-c2ccccc2Cl)o1)c1ccc(S(=O)(=O)N2CCCCCC2)cc1	4.61µM*	4.11µM*	1µM*	8.2µM*	5.8µM*	42.8	u	u	-0.8%	-9.7%	u	ELG1 FLuc counter=8.7%;FLuc enzyme=-2.7%
COC(=O)c1[nH]c2ccc(C)cc2c1NC(=O)CN1CCN(c2ccccc2)CC1	16.4µM*	-27.1%	18.4µM*	-22.6%	23.1µM*	-23.4	12.6µM*	17.7µM*	u	u	25µM*	ELG1 FLuc counter=u;FLuc enzyme=0.8%
CC(=O)Nc1ccc(SCC(=O)c2cc(C)n(Cc3cccs3)c2C)cc1	-15.8%	-16.7%	u	-12.8%	-23.4%	-1.0	x	x	x	x	u	ELG1 FLuc counter=u;FLuc enzyme=13µM*
CCCN(CC(=O)Nc1ccccc1OC)C(=O)c1cccc(S(=O)(=O)Nc2ccc(OC)cc2)c1	u	7.6%	-12.4%	-8.9%	u	-15.8	x	x	x	x	x
Cc1cc2ncc(-c3ccccc3)nc2cc1C	-12.9%	-0.9%	u	1.7%	u	22.7	x	x	x	x	u
O=C(Nc1ccc(Cl)cc1)c1nc[nH]c1C(=O)NCCCCNC(=O)c1[nH]cnc1C(=O)Nc1ccc(Cl)cc1	5.8µM*	7.4%	2.91µM*	8.6%	4.61µM*	u	2.5µM*	11.2µM*	-3.8%	25µM*	u
CC(CNC(=O)CC[C@H]1O[C@@H](n2ccc(=O)[nH]c2=O)[C@H](O)[C@@H]1O)c1ccccc1 (stereo not given in full)	1.7%	14.6%	x	16.4%	8.2%	29.6	x	x	x	x	x
Fc1ccc(Nc2nc(-c3ccncc3)nc3ccccc23)cc1F	x	-7.6%	1.84µM*	-1.7%	x	-5.3	1.41µM*	u	u	-6.9%	u	ELG1 FLuc counter=1.9%;FLuc enzyme=4.2%
CCOc1ccc(NC(=O)CC(NCc2ccccn2)C(=O)O)cc1 (stereo not given)	u	1.4%	5.2%	8.8%	2.8%	32.1	x	x	x	x	x
Cc1sc2ncnc(NC3CCN(Cc4ccccc4)CC3)c2c1C	2.59µM*	u	2.06µM*	u	3.66µM*	u	u	1.25µM*	-4.1%	1.58µM*	u
c1ccc(Oc2nc(Oc3ccccc3)nc(N3CCOCC3)n2)cc1	u	-0.5%	-8.6%	2.2%	-27.6%	-10.7	x	x	x	x	x
COc1cc2c(cc1OC)-c1cc(N3CCc4ccccc43)nc(=O)n1CC2	u	19.0%	u	-10.4%	u	-65.7*	2.81µM*	26.1%	u	u	u
CCOC(=O)CSc1c(-c2ccc(Cl)cc2)[nH]c2ccccc12	u	u	0.8%	-17.3%	u	26.3	x	x	x	x	x
O=C(NC(c1ccc(-c2ccccc2)cc1)c1cnccn1)C1CCN(Cc2cccs2)CC1 (stereo not given)	u	u	x	u	u	-10.9	x	x	x	x	x
O=C(CSc1nc2c(cnn2-c2ccc(F)cc2)c(=O)[nH]1)Nc1ccc(Br)cc1	-5.0%	x	x	x	5.7%	x	x	x	x	x	x
CC(C)CN1CC(Br)C(=O)NC1=O (stereo not given)	u	12.7%	x	8.4%	u	-0.2	x	x	x	x	x
Cc1cccc2cc(CN(CCN3CCOCC3)C(=O)Nc3ccccc3F)c(=O)[nH]c12	-1.7%	4.6%	3.26µM*	-0.3%	u	-8.9	3.97µM*	30.0%	u	4.2%	-12.4%
O=C(CSC1=Nc2ccccc2C2=NC(Cc3c[nH]c4ccccc34)C(=O)N12)NC1CCCCC1 (stereo not given)	-18.2%	-9.3%	8.1%	-5.9%	-24.0%	-11.5	x	x	x	x	x
COc1ccc(C(CNc2nc(-c3cccnc3)nc3ccccc23)N(C)C)cc1 (stereo not given)	u	16.4µM*	-24.8%	16.4µM*	u	-82.2*	17.7µM*	u	u	0.3%	-9.5%	ELG1 FLuc counter=-2.1%;FLuc enzyme=-6.9%
COc1cc2c(cc1OC)-c1cc(N3CCCCCC3)nc(=O)n1CC2	u	-21.7%	-4.3%	u	u	-2.2	x	x	x	x	x

High-throughput results from PubChem BioAssay.
